From PubChem BioAssay
For part of these data: Results with a measured potency or affinity are listed apart. Calls of active or inactive are those of the source. Unless noted, no rule for the calls is given here.

Legend:
[1] = antimalarial activity against Dd2 strain (AID 2302;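 active = growth inhibition above 50% at the single 2 µM test dose, taken to imply half-maximal potency below 2 µM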;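 also: 0% = DMSO untreated growth and 100% = chloroquine plus artemisinin killed control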); details: P. falciparum Dd2 in RBCs, LDH growth readout, 72 h; at 2 µM; hits give high values
[2] = HepG2 cytotoxicity, primary screen, cytotoxicity control for P. falciparum antimalarial project, cell-based, ATP luminescence (AID 2303;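 active = inhibition above 50%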;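 also: 0% = DMSO wells and 100% = digitonin-killed cells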); details: HepG2 viability, 24-48 h, at 10 µM, hits give high values
[3] = molecular target: L-lactate dehydrogenase (Plasmodium falciparum (isolate CDC / Honduras)) (UniProt Q27743); test: PfLDH activity inhibition – cell lysate, 3D7 strain, counter-screen for P. falciparum growth inhibition project (AID 2304);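 also: 0% = vehicle and 100% = reference inhibitor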; details: P. falciparum 3D7 crude extract, LDH APAD/NBT absorbance; at 2 µM; hits give high values
L-lactate dehydrogenase (Plasmodium falciparum (isolate CDC / Honduras)), sequence (Q27743 whole entry, looked up): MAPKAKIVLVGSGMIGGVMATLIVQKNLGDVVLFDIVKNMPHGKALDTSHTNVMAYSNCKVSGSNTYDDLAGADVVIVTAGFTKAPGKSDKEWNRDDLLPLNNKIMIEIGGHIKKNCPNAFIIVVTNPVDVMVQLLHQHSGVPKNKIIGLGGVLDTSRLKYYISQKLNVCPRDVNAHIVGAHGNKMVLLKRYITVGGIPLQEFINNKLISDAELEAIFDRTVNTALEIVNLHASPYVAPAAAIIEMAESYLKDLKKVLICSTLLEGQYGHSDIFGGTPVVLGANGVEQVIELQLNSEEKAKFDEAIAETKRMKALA

[4] = inhibition of 3D7 malaria parasite growth – strain 3D7 (AID 2306);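 also: 0% = DMSO wells and 100% = chloroquine plus artemisinin control wells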; details: P. falciparum 3D7 erythrocytic growth, LDH absorbance, 72 h; at 2 µM; hits give high values
[5] = molecular target: Calcium-dependent protein kinase 1 (Plasmodium falciparum (isolate 3D7)) (UniProt P62344); test: PfCDPK1 kinase inhibitors, biochemical, TCAMS library (AID 1159585; cut-off not given, nearly all actives have IC50 up to about 0.98 µM;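 also: inhibitors leave more ATP so luminescence rises with inhibition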); details: recombinant PfCDPK1, Kinase-Glo ATP depletion luminescence
Calcium-dependent protein kinase 1 (Plasmodium falciparum (isolate 3D7)), sequence (P62344 whole entry, looked up): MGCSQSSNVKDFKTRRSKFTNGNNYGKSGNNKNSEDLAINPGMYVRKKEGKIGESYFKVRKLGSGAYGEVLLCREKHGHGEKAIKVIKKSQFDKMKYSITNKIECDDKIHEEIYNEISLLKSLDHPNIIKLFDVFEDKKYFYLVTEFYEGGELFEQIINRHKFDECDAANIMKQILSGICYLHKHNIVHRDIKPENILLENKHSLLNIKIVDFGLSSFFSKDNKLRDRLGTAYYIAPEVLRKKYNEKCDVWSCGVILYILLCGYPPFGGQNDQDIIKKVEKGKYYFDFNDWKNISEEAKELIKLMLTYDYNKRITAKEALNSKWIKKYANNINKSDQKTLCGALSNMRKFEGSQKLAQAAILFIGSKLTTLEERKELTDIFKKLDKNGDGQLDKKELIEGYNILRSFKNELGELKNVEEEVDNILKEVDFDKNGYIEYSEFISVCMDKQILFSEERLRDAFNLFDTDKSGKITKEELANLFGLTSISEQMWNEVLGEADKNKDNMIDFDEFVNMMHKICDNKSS

[6] = molecular target: Plasmodium falciparum protein kinase 6 (PK6, PF3D7_1337100) (UniProt Q8IDW1); test: PfPK6 kinase inhibitors, biochemical, TCAMS library (AID 1159586); details: recombinant PfPK6, Kinase-Glo ATP depletion luminescence
Plasmodium falciparum protein kinase 6 (PK6, PF3D7_1337100), sequence (Q8IDW1 1-305): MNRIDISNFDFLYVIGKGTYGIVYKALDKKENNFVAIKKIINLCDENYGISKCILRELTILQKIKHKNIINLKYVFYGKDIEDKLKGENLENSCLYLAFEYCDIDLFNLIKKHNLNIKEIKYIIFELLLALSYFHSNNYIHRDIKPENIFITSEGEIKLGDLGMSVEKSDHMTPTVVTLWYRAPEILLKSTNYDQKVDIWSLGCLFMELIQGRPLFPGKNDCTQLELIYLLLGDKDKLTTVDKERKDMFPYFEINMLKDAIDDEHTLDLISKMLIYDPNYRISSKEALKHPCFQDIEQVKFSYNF

[7] = molecular target: Protein kinase 7 (PK7), Plasmodium falciparum 3D7 (PF3D7_0213400) (UniProt Q7YTF7); test: inhibition of Plasmodium PK7 catalytic activity – biochemical, TCAMS antimalarial set, Kinase-Glo luminescence (AID 1159587); details: recombinant PfPK7, Kinase-Glo ATP depletion luminescence
Protein kinase 7 (PK7), Plasmodium falciparum 3D7 (PF3D7_0213400), sequence (Q7YTF7 1-343): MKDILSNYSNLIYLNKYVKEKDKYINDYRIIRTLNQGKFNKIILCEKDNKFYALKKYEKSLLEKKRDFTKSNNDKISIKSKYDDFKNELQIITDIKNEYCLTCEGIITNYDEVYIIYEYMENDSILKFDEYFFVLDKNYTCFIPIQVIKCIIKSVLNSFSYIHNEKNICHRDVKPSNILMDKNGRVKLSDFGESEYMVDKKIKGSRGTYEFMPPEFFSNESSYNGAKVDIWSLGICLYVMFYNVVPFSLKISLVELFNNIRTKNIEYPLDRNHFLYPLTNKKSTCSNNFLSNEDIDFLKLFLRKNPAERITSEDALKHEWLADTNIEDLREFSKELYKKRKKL

[8] = molecular target: Calcium-dependent protein kinase 4 (Plasmodium falciparum (isolate 3D7)) (UniProt Q8IBS5); test: PfCDPK4 kinase inhibitors, biochemical, TCAMS library (AID 1159588; cut-off not given, nearly all actives have IC50 up to about 0.91 µM); details: recombinant PfCDPK4, Kinase-Glo ATP depletion luminescence
Calcium-dependent protein kinase 4 (Plasmodium falciparum (isolate 3D7)), sequence (Q8IBS5 whole entry, looked up): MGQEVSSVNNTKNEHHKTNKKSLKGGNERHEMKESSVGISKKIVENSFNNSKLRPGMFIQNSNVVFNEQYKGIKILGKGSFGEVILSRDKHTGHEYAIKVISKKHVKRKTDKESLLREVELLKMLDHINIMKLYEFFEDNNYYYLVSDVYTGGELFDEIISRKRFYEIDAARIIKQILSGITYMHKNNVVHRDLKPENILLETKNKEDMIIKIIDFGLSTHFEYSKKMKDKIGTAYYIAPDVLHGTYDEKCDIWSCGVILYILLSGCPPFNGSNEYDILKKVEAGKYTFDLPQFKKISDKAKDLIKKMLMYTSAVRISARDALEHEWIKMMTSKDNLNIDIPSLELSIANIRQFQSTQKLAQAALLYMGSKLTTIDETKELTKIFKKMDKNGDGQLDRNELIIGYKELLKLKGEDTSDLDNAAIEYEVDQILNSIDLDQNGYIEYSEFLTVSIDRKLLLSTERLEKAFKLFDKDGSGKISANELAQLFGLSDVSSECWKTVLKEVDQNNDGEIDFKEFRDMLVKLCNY

CCCCNc1cc(NCCCC)c2c(n1)[nH]c1ccccc12
inactive: inhibition [2] 13% | inhibition [3] -1% | outcome [5] | outcome [6] | outcome [7] | outcome [8]
active: growth inhibition [1] 94% | growth inhibition [4] 100%

CCc1c(CCNCCCCCCNCCc2ccc(OC)c(OC)c2C)ccc(OC)c1OC
active: growth inhibition [4] 98%
inactive: growth inhibition [1] 1% | inhibition [2] 16% | inhibition [3] 5% | outcome [5] | outcome [6] | outcome [7] | outcome [8]

NCCNc1ccc([N+](=O)[O-])cc1C(=O)Nc1cccc(Cl)c1
active: growth inhibition [4] 85%
inactive: growth inhibition [1] 7% | inhibition [2] 23% | inhibition [3] 4% | outcome [5] | outcome [6] | outcome [7] | outcome [8]

COc1nc(-n2ccc(=N)cc2)nc2ccccc12
active: growth inhibition [4] 90%
inactive: growth inhibition [1] 45% | inhibition [2] 15% | inhibition [3] 1% | outcome [5] | outcome [6] | outcome [7] | outcome [8]

CC(C)NCc1cccc(-c2ccc(NC(=O)c3cccc(C#N)c3)cc2)c1
active: growth inhibition [1] 95% | growth inhibition [4] 101%
inactive: inhibition [2] 22% | inhibition [3] 6% | outcome [5] | outcome [6] | outcome [7] | outcome [8]

O=C(Nc1ccccc1-c1nc2ccccc2s1)C(Cl)(Cl)Cl
active: growth inhibition [1] 99% | growth inhibition [4] 97%
inactive: inhibition [2] 12% | inhibition [3] -7% | outcome [5] | outcome [6] | outcome [7] | outcome [8]

CC1CCC(C(C)C)C(OC(=O)CSc2nnc3c(n2)[nH]c2ccccc23)C1 (configuration not stated)
inactive: inhibition [2] -5% | inhibition [3] -2% | outcome [5] | outcome [6] | outcome [7] | outcome [8]
active: growth inhibition [1] 74% | growth inhibition [4] 88%

CCc1ccc(NC(=O)c2ccc(CN3CCCN(CC4CCCCC4)CC3)cc2)cc1
active: growth inhibition [4] 96%
inactive: growth inhibition [1] 48% | inhibition [2] 48% | inhibition [3] 3% | outcome [5] | outcome [6] | outcome [7] | outcome [8]

O=C(Nc1ccc2ccccc2c1)c1ccc(CN2CCC(Cc3ccccc3)CC2)cc1
active: growth inhibition [4] 95%
inactive: growth inhibition [1] 10% | inhibition [2] 38% | inhibition [3] -8% | outcome [5] | outcome [6] | outcome [7] | outcome [8]

CC1(C)OC[C@]2(C)[C@@H](CC[C@]3(C)C4=CC(=O)CCC4CC[C@@H]23)O1 (some centres not stated)
active: growth inhibition [1] 95% | growth inhibition [4] 97%
inactive: inhibition [2] -2% | inhibition [3] 1% | outcome [5] | outcome [6] | outcome [7] | outcome [8]

COCCN1CCC(N(Cc2ccc(-c3ccc(C(F)(F)F)cc3)cc2)C(=O)Cn2c(CCc3cccc(F)c3F)cc(=O)c3c2CCC3)CC1
active: growth inhibition [4] 85%
inactive: growth inhibition [1] 48% | inhibition [2] 31% | inhibition [3] -5% | outcome [5] | outcome [6] | outcome [7] | outcome [8]

CC(=O)c1ccc2c(c1)CCN(CCC1CCC(NC(=O)c3cc4ccccc4[nH]3)CC1)CC2 (configuration not stated)
inactive: growth inhibition [1] 47% | inhibition [3] 2% | outcome [5] | outcome [6] | outcome [7] | outcome [8]
active: inhibition [2] 64% | growth inhibition [4] 86%

CCN(CC)CCN1C(=O)c2oc3ccc(F)cc3c(=O)c2C1c1cccc(Cl)c1 (configuration not stated)
active: growth inhibition [1] 93% | growth inhibition [4] 99%
inactive: inhibition [2] -4% | inhibition [3] -2% | outcome [5] | outcome [6] | outcome [7] | outcome [8]

C=CCc1cc(C2CCN(CCCCNC(=O)c3ccc(-c4ccc(C#N)cc4)cc3)CC2)c(OCC(N)=O)c2c1CCCC2
inactive: inhibition [2] 43% | inhibition [3] -6% | outcome [5] | outcome [6] | outcome [7] | outcome [8]
active: growth inhibition [1] 92% | growth inhibition [4] 101%

Cc1cc(C(=O)NC2CCN(CC3(c4ccccc4)CCCCC3)CC2)on1
inactive: inhibition [2] -3% | inhibition [3] -3% | outcome [5] | outcome [6] | outcome [7] | outcome [8]
active: growth inhibition [1] 95% | growth inhibition [4] 97%

CCCN1CCC(c2c[nH]c3ccc(NC(=O)Nc4cccc(Cl)c4Cl)cc23)CC1
active: growth inhibition [4] 100%
inactive: growth inhibition [1] 17% | inhibition [2] 30% | inhibition [3] 2% | outcome [5] | outcome [6] | outcome [7] | outcome [8]

COc1c(C2CCN(CCCCNC(=O)c3ccc(-c4ccc(NC(=O)C(F)(F)F)cc4)cc3)CC2)ccc2c1CCCC2
active: inhibition [2] 95% | growth inhibition [4] 86%
inactive: growth inhibition [1] 33% | inhibition [3] 8% | outcome [5] | outcome [6] | outcome [7] | outcome [8]

COc1ccc(C2CC(c3cccs3)=NN2C(=O)c2ccccc2)cc1OC (configuration not stated)
active: growth inhibition [1] 83% | growth inhibition [4] 99%
inactive: inhibition [2] 5% | inhibition [3] 5% | outcome [5] | outcome [6] | outcome [7] | outcome [8]

CC(C)c1ccc(NC(=O)c2ccc(CN3CCCN(Cc4cccc(Cl)c4)CC3)cc2)cc1
inactive: growth inhibition [1] 12% | inhibition [2] 45% | inhibition [3] 5% | outcome [5] | outcome [6] | outcome [7] | outcome [8]
active: growth inhibition [4] 90%

COc1cc2nc(N3CCC(CNC(=O)c4ccc(-c5ccc(C(=O)N(C)C)cc5OCCN(C)C)cc4)CC3)nc(N)c2cc1OC
active: growth inhibition [4] 95%
inactive: growth inhibition [1] -1% | inhibition [2] -1% | inhibition [3] -6% | outcome [5] | outcome [6] | outcome [7] | outcome [8]

NOCCCCOc1ccc(Cl)cc1
active: growth inhibition [4] 98%
inactive: growth inhibition [1] -1% | inhibition [2] 2% | inhibition [3] -4% | outcome [5] | outcome [6] | outcome [7] | outcome [8]

Cc1ccc(NC(=O)NC2CCN(c3ccnc4ccccc34)C2)cc1 (configuration not stated)
inactive: growth inhibition [1] 48% | inhibition [2] 7% | inhibition [3] 0% | outcome [5] | outcome [6] | outcome [7] | outcome [8]
active: growth inhibition [4] 99%

O=c1ccc2ccc(F)c3c2n1CC3CN1CCC(NCc2cccc(-c3cccs3)c2)CC1 (configuration not stated)
active: growth inhibition [1] 75% | growth inhibition [4] 100%
inactive: inhibition [2] 17% | inhibition [3] 0% | outcome [5] | outcome [6] | outcome [7] | outcome [8]

O=C(/C=C/c1ccc(Cl)c(Cl)c1)NCCCCCN1CCC(c2c[nH]c3ccc(O)cc23)CC1
active: growth inhibition [4] 101%
inactive: growth inhibition [1] 0% | inhibition [2] 20% | inhibition [3] 3% | outcome [5] | outcome [6] | outcome [7] | outcome [8]

Cc1cc(NN=Cc2ccccc2[N+](=O)[O-])c2cc(F)ccc2n1
inactive: inhibition [2] 18% | inhibition [3] -3% | outcome [5] | outcome [6] | outcome [7] | outcome [8]
active: growth inhibition [1] 100% | growth inhibition [4] 102%

Cc1cnc(CN(Cc2ccc(-c3ccc(CNCCc4ccc(S(C)(=O)=O)cc4)cn3)cc2)C(=O)c2ccc([N+](=O)[O-])c(C)c2)cn1
active: growth inhibition [4] 93%
inactive: growth inhibition [1] 15% | inhibition [2] -4% | inhibition [3] 4% | outcome [5] | outcome [6] | outcome [7] | outcome [8]

COc1ccc(CN2CCCC(N3CC4(OC3=O)c3ccccc3-c3ccccc34)C2)c(O)c1 (configuration not stated)
inactive: growth inhibition [1] 34% | inhibition [2] 14% | inhibition [3] 7% | outcome [5] | outcome [6] | outcome [7] | outcome [8]
active: growth inhibition [4] 92%

CC[C@H](C)CNC(=O)c1cncc(-c2cccc(CN3CCC(N4CCCC4)CC3)c2)c1
inactive: growth inhibition [1] 5% | inhibition [2] -1% | inhibition [3] 6% | outcome [5] | outcome [6] | outcome [7] | outcome [8]
active: growth inhibition [4] 97%

COc1ccc(CNCCCCCCNCCc2ccc(Cl)cc2)cc1OC
active: growth inhibition [4] 96%
inactive: growth inhibition [1] 0% | inhibition [2] 21% | inhibition [3] 0% | outcome [5] | outcome [6] | outcome [7] | outcome [8]

COc1ccc(CC2(c3ccc(F)cc3)N=C(N)N(CCCc3ccc(F)c(F)c3)C2=O)cc1 (configuration not stated)
inactive: inhibition [2] 42% | inhibition [3] 5% | outcome [5] | outcome [6] | outcome [7] | outcome [8]
active: growth inhibition [1] 98% | growth inhibition [4] 98%

CCCCCC(C)(C)NC[C@@H](O)[C@H](Cc1ccccc1)NC(=O)c1cc(NCC)cc(N2CCCC2=O)c1
active: growth inhibition [1] 97% | growth inhibition [4] 99%
inactive: inhibition [2] 9% | inhibition [3] -5% | outcome [5] | outcome [6] | outcome [7] | outcome [8]

CC(C)c1nc(N2CCN(C(=S)NCc3ccccc3)CC2)c(C#N)c2c1COC(C)(C)C2
inactive: inhibition [2] -7% | inhibition [3] 6% | outcome [5] | outcome [6] | outcome [7] | outcome [8]
active: growth inhibition [1] 100% | growth inhibition [4] 99%

CCc1cn2c3c(cc(C(=O)N[C@@H](Cc4cccc(F)c4)[C@H](O)CNC4CCCCC4)cc13)N(C)S(=O)(=O)CC2
inactive: inhibition [2] 5% | inhibition [3] 0% | outcome [5] | outcome [6] | outcome [7] | outcome [8]
active: growth inhibition [1] 99% | growth inhibition [4] 99%

COc1cc(Cc2cnc(N)nc2N)c2c(c1OC)OC(C)(C)C=C2
active: growth inhibition [4] 93%
inactive: growth inhibition [1] 2% | inhibition [2] 7% | inhibition [3] -3% | outcome [5] | outcome [6] | outcome [7] | outcome [8]

Nc1nc(N)c2c(ccc3c2ccn3CCCF)n1
active: inhibition [2] 61% | growth inhibition [4] 94%
inactive: growth inhibition [1] 0% | inhibition [3] 0% | outcome [5] | outcome [6] | outcome [7] | outcome [8]

CCOC(=O)c1cnc2c(OC)cc(OC)c(Cl)c2c1Nc1ccccc1
active: growth inhibition [1] 100% | growth inhibition [4] 99%
inactive: inhibition [2] 13% | inhibition [3] -3% | outcome [5] | outcome [6] | outcome [7] | outcome [8]

Cc1ccc(NC(=O)Nc2ccc(Br)cc2)cc1OCCN(C)C
inactive: growth inhibition [1] 15% | inhibition [2] 13% | inhibition [3] -1% | outcome [5] | outcome [6] | outcome [7] | outcome [8]
active: growth inhibition [4] 84%

Fc1cccc(Nc2nc(NCc3ccc4ccsc4c3)nc(Nc3cccc(F)c3)n2)c1
active: growth inhibition [4] 94%
inactive: growth inhibition [1] 11% | inhibition [2] -2% | inhibition [3] -1% | outcome [5] | outcome [6] | outcome [7] | outcome [8]

Cc1cc(N2CCC(NS(=O)(=O)c3cccc4cccnc34)CC2)nc(Nc2cccc(C#N)c2)n1
active: growth inhibition [1] 87% | growth inhibition [4] 98%
inactive: inhibition [2] 12% | inhibition [3] -3% | outcome [5] | outcome [6] | outcome [7] | outcome [8]
